Source: PubChem BioAssay (several laboratories)
V-ATPase pH: regulators of yeast V-ATPase proton pumping, primary screen, pHLuorin cytosolic pH fluorescence; response, % at 10 µM; actives 0.37% (n = 350,000); S. cerevisiae; in the data active = response mostly above about 7.3%, no sharp cut-off; inactive = mostly below about 5.4%; note: actives read high
CRFR2-BP antag: antagonists of CRF-BP/CRF-R2 complex, primary screen, cell-based, HEK293, calcium dye fluorescence, uHTS; CRF-induced calcium fluorescence; inhibition, % at 11.8 µM; actives 0.59% (n = 350,000);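 active = inhibition of the ligand-induced calcium signal above about 50% at the single tested concentration, limit read from the data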
NTR1 ag: agonists of human NTR1, primary screen, imaging, U2OS cells, beta-arrestin-GFP, high content; Neurotensin receptor type 1 (Homo sapiens), P30989; NTR1-U2OS beta-arrestin-GFP spot imaging, agonist mode; activation, % at 20 µM; actives 0.17% (n = 330,000); AID 493036, 2011;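 active = activation at or above 40% of the spot to cytoplasm intensity ratio, with at least 20 cells analyzed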
Target sequence (P30989 whole entry, looked up): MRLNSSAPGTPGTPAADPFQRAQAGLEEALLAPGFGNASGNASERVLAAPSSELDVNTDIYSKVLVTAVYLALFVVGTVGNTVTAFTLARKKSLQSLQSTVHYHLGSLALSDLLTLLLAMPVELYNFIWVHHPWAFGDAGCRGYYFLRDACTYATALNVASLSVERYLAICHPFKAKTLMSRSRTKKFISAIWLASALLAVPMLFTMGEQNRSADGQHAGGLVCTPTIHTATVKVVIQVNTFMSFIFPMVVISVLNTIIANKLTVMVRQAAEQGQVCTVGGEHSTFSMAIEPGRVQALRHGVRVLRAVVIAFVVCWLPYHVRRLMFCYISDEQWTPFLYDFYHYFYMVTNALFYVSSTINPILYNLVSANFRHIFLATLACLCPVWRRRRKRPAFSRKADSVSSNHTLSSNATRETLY
CRFBP-R2 agonist: agonists of CRF-BP/CRF-R2 complex, primary screen, cell-based, HEK293, calcium dye fluorescence, uHTS; activation, % at 13.2 µM; calcium dye fluorescence (FLIPR); percent of saturating CRF peptide response; actives 0.46% (n = 350,000);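 active = activation of at least 50%, plus an integration ratio under a set limit after plate pattern correction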
VATPase regulator: yeast V-ATPase proton pumping modulators, confirmation, S. cerevisiae, pH-sensitive GFP, second cherry-pick. shares compounds with V-ATPase pH. S. cerevisiae pHLuorin cytosolic pH, V-ATPase proton transport. response, % at 10 µM. actives 2% (n = 980). AID 602197, 2012; in the data active = response above about 24%
Hits are given with their value; – = inactive; · = not tested or not shown. Shown are actives, neighbours in structure and some others; about 1.5% of the full set was active somewhere.

SMILES | V-ATPase pH | CRFR2-BP antag | NTR1 ag | CRFBP-R2 agonist | VATPase regulator
O=c1c2ccccc2sn1-c1ccc(Cl)cc1 | – | – | · | – | –
COc1cccc(N/C(N)=N/c2nc(CSc3ccccn3)cc(=O)[nH]2)c1 | · | · | – | · | ·
COc1cc(CC(=O)OCC(=O)NC2CCCC2)cc(OC)c1OC | 12.2 | – | – | – | –
CCOC(=O)c1cccc(C(=O)OCC)n1 | – | – | – | – | –
CC1Cc2ccccc2N1C(=O)C(C)n1cc(C(F)(F)F)cc(Cl)c1=O (stereo unspecified) | – | – | – | – | ·
COc1ccc(C)cc1NC(=O)c1sc2ncn(CC(=O)N3CCCCC3)c(=O)c2c1C | – | – | – | – | ·
C1=Cc2ccccc2Nc2ccccc21 | 11.8 | – | – | – | –
Cc1sc2nc(CN3CCCC3)nc(N3CCN(S(=O)(=O)c4cccc(F)c4)CC3)c2c1C | – | – | – | – | ·
COc1cc(CCC(=O)Nc2cc(C)cc(C)c2)cc(OC)c1OC | – | – | – | – | ·
CSc1nnc(-c2ccccc2)o1 | – | – | – | – | –
COCCN(C(=O)c1ccc2c(c1)S(=O)(=O)N=C1CCCCCN12)c1c(N)n(CC(C)C)c(=O)[nH]c1=O | – | – | · | – | ·
CCN(CC)C(=O)C(C(=O)c1cccc([N+](=O)[O-])c1)n1cc(Cl)ccc1=O (stereo unspecified) | – | – | – | – | ·
O=C(N/N=C/C=C/c1ccc2c(c1)OCO2)C(O)c1ccccc1 (stereo unspecified) | – | – | – | – | ·
COC(=O)COc1ccc2c(c1)O/C(=C\c1cccc([N+](=O)[O-])c1)C2=O | 12.7 | – | – | – | –
CCc1cccc(NC(=O)Nc2cccs2)c1 | – | – | – | – | ·
CCOC(=O)N1CCC(NC(=O)c2ccc3c(c2)N=C(C)c2c(C)ccc(C)c2S3)CC1 | – | – | – | – | ·
COc1cc(OC)c(NC(=O)c2sc3ncn(CC(=O)N4CCOCC4)c(=O)c3c2C)cc1Cl | 6.4 | – | – | – | –
CCOc1ccccc1Nc1nc(-c2sc(C)nc2C)cs1 | 8.3 | – | – | – | –
CCN1CCN(C(=O)c2cc(S(=O)(=O)Nc3ccc(S(C)(=O)=O)cc3)ccc2Cl)CC1 | 10.2 | – | – | – | –
CN1CCN(c2ccc(S(=O)(=O)N3CCOCC3)cc2NC(=O)COc2ccc(C#N)cc2)CC1 | – | – | · | – | ·
O=C(CN1CCN(c2ccccc2)CC1)N1N=CCC1c1ccccc1 (stereo unspecified) | 24 | – | – | – | –
Cc1ccc(C)c(OCCNc2ncccc2[N+](=O)[O-])c1 | – | – | – | – | ·
O=C1CCCC2=C1C(c1ccc(Br)cc1)c1c([nH]c(=S)[nH]c1=O)N2 (stereo unspecified) | – | – | – | – | ·
Cc1ccc(-c2nc(N)n(S(=O)(=O)c3ccc(C)cc3)n2)cc1 | 8.7 | – | – | – | –
CCOC(=O)c1cn2c(C)cccc2n1 | – | – | – | – | ·
SMILES | V-ATPase pH | CRFR2-BP antag | NTR1 ag | CRFBP-R2 agonist | VATPase regulator
Cc1cc(/C=C2\SC(=S)NC2=O)c(C)[nH]1 | – | – | – | – | ·
CC1CCc2c(sc3ncn(Cc4ccc(C(=O)O)cc4)c(=O)c23)C1 (stereo unspecified) | 6.6 | – | – | – | –
CCC(=O)c1ccc(OCC(=O)Nc2ccccc2N2CCCCC2)cc1 | – | – | – | – | ·
O=c1cc(CCl)nc2sc3ccccc3n12 | 12.6 | – | – | – | –
CCN(CC)C(=O)c1nc(-c2cccc3ccccc23)no1 | – | – | · | – | ·
Oc1cc(OCc2ccccc2)ccc1-c1[nH]ncc1-c1ccccc1 | – | – | – | – | ·
CCS(=O)(=O)n1nc(-c2ccc(C)cc2)nc1N | – | – | – | – | ·
CSc1ccc(/C=C(/Sc2nnc(-c3ccccc3)o2)C(=O)O)cc1 | – | – | – | – | –
CSc1nc(N)c(NC(=O)c2ccc(Br)o2)c(=O)[nH]1 | 11 | – | – | – | –
Cc1nc(NC(=O)c2c(-c3ccccc3Cl)noc2C)sc1C | 12.9 | – | – | – | –
Cc1cc(C)c(NC(=O)CSc2ccc(-c3ccccn3)nn2)c(C)c1 | 11.4 | – | – | – | –
Cc1ccc(N=Cc2sc(O)c3ccccc23)c(C)c1 | – | – | – | – | ·
COc1ccc(C(C)=O)cc1CSc1nncn1C | – | – | – | – | ·
